Compounds with a hit are over-represented: about 5.2% of the library has one in this group of screens.
CendR NRP1 mod – modulators of CendR peptide binding to NRP-1, primary screen, biochemical, fluorescence polarization, uHTS. Neuropilin-1 (Homo sapiens), O14786. inhibition, % at 25 µM. 360,000 tested, 0.85% active. FAM-RPARPAR peptide binding to NRP-1;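 active means inhibition or corrected inhibition above about 18%, plus a signal ratio from 0.5 to 1.5, limit read from the data, passing the limit was not always enough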
M18AAP inhibitor – PfM18AAP inhibitors, malaria aminopeptidase, primary screen, biochemical, QFRET, recombinant enzyme; M18 aspartyl aminopeptidase (Plasmodium falciparum 3D7); H-Glu-NHMec fluorogenic cleavage; inhibition, % at 7.35 µM; 290,000 tested, 1.2% active; AID 1822, 2009;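 active means inhibition above the campaign mean inhibition over all tested compounds plus 3 SD, cut at about 28% in these data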;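 further: 0% = plate median of test compound wells and 100% = 2 mM ZnCl2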
APOBEC3A inh – APOBEC3A ssDNA deaminase inhibitors, primary screen, selectivity assay for APOBEC3G inhibitor project, biochemical, FAM/TAMRA oligo cleavage fluorescence. recombinant A3A, FAM/TAMRA ssDNA deamination fluorescence. DNA dC->dU-editing enzyme APOBEC-3A (Homo sapiens), P31941. inhibition, % at 20 µM. 330,000 tested, 0.41% active;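 active means at least 40% inhibition at 20 µM here, with at most 30% in a related deaminase screen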;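 further: plate controls were A3A with DMSO for no effect and wells lacking A3A enzyme for full effect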
APOBEC3G inh – APOBEC3G DNA deaminase inhibitors, primary screen, biochemical, fluorescence, single-stranded DNA substrate, uHTS; 330,000 tested, 0.28% active; recombinant A3G, ssDNA deamination FAM/TAMRA fluorescence; DNA dC->dU-editing enzyme APOBEC-3G (Homo sapiens), Q9HC16; inhibition, % at 20 µM;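 active means inhibition of at least 40% at 20 µM, with no more than 30% in the related APOBEC3A deaminase screen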;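 further: plate controls were DMSO wells with A3G for no effect and wells lacking A3G enzyme for full effect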
Target sequence (Q9HC16 whole entry, looked up): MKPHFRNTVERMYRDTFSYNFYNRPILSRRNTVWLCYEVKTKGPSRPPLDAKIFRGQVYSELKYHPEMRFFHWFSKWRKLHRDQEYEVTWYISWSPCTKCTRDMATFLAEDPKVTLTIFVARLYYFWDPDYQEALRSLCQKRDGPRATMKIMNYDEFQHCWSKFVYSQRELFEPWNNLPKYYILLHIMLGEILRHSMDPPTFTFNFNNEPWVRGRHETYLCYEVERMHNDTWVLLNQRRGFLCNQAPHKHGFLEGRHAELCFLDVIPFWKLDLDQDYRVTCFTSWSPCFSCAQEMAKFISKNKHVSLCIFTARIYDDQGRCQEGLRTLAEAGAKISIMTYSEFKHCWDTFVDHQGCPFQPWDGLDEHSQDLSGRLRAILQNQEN
ALR inh – inhibitors of human ALR sulfhydryl oxidase, primary screen, biochemical, H2O2 detection, HRP-luminol luminescence, single point; purified ALR, DTT oxidation; inhibition, % (concentration not given with the values); 290,000 tested, 3.8% active; AID 485317, 2010;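 active means mean replicate inhibition above about 79%, with every replicate also reaching it, limit read from the data; inconclusive means only one of the two criteria met; inactive means mean below limit and not every replicate reaching it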
Target sequence (P55789 whole entry, looked up): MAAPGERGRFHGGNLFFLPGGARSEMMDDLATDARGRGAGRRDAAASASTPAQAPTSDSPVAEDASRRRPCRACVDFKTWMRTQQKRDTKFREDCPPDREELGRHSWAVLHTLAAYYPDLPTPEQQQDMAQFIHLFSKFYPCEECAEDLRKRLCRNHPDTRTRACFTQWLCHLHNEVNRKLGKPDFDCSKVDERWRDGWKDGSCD
CR mimetic SO – reduction of superoxide in aged yeast, primary screen, HTS. S. cerevisiae aged cells, superoxide DHE fluorescence; hits give low values. superoxide response (% of plate mean), % at 10 µM. 330,000 tested, 0.18% active;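 active means superoxide response under a set limit, about three screen SD below normal, cut at about 65% in these data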;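 further: yeast aged for seven days with compound at 30 °C before DHE staining; 100% = average MFI of all compound-treated wells on the plate with controls excluded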
* = called active by the depositor; ? = inconclusive; . = no result given.

SMILES | CendR NRP1 mod | M18AAP inhibitor | APOBEC3A inh | APOBEC3G inh | ALR inh | CR mimetic SO
CCN(C[C@H]1N[C@@](CC)(C(=O)OC)[C@H]2C(=O)N(C)C(=O)[C@@H]12)S(=O)(=O)c1ccc(OC)cc1 | 28* | . | -4 | -7 | . | 107
CCOc1ccccc1C(=O)N1CCN=C1SCc1cccnc1 | 7 | 8 | -6 | -7 | 99* | 94
CC(C)(C)c1cn(-c2ccccc2)c(=S)[nH]1 | 12 | 15 | -2 | 9 | ? | 89
COc1ccc(-n2c(SCC(=O)N3CCCCC3)nc(O)cc2=O)cc1 | -10 | 3 | 6 | 0 | 15 | 79
COc1ccc(NC(=O)CSc2nc(O)cc(=O)n2-c2ccc(OC)cc2)cc1 | -7 | 4 | 0 | -3 | 99* | 104
O=C(CSc1ncccn1)Nc1ccc(Cl)c(S(=O)(=O)N2CCOCC2)c1 | 4 | . | 7 | 4 | -2 | 91
O=C1CCn2c1c(O)c1ccccc1c2=O | 10 | . | . | . | . | .
Nc1nc(-c2ccc3c(c2)CCO3)cs1 | 7 | 3 | 0 | -2 | 97* | 97
COc1ccc(C2=CN(Cc3ccccc3)C(c3ccccc3)CC2=O)cc1 (stereo not drawn) | 21* | . | -2 | -2 | 7 | 88
COc1ccc(SCCc2ccncc2)cc1 | 11 | -7 | -1 | -4 | 93* | 94
c1ccc(-c2nc(C3CCCCC3)c3ccccc3n2)cc1 | 3 | . | -2 | -9 | -1 | 104
Cc1cccc(NC(=O)CSc2nc3sc(C)cc3c(=O)n2C)c1 | 19* | . | . | . | . | .
Cc1ccnc2nc(C(=O)N3CCN(c4ccc(F)cc4)CC3)nn12 | -4 | 4 | -2 | -4 | 21 | 102
CCn1c(C)nc2cc(C(=O)NNS(=O)(=O)c3cc(Br)ccc3Br)ccc21 | -6 | -1 | 2 | -5 | 20 | 99
Cc1ccc(NC(=O)Nc2cccc(Cl)c2)c(C(=O)O)c1 | 9 | -4 | 3 | -1 | 51 | 159
Cn1c(=O)[nH]c(=O)c2c1nc(Br)n2C/C=N/Nc1ccccc1 | -2 | 4 | -1 | -2 | 100* | 93
O=C(c1c(F)cccc1F)N1CCN=C1SCc1ccccc1 | 3 | -8 | -7 | -6 | 5 | 111
Cc1ccc(CNC(=O)Nc2cccs2)cc1 | 9 | 15 | -2 | -2 | 40 | 103
CCC1CCc2c(sc(NC(=O)c3ccco3)c2C(N)=O)C1 (stereo not drawn) | -12 | 0 | -1 | -6 | -4 | 106
Cc1ccc(C(=O)Nc2ccccc2N2CCCC2)cc1S(=O)(=O)N1CCOCC1 | -7 | . | -2 | -3 | 98* | 75
O=C(NCCCn1ccnc1)c1nn2c(C(F)(F)F)cc(-c3ccc(Br)cc3)nc2c1Cl | 30* | -5 | -1 | -4 | . | 107
Cc1nnc(Sc2nc3ccccc3o2)c2ccccc12 | 1 | -4 | 1 | -3 | 97* | 99
COc1ccccc1-n1c(SCC(=O)Nc2ccccc2C)nc(O)cc1=O | -7 | 6 | 4 | 3 | 10 | 75
COc1ccc(CCNC(=O)Nc2nc(C(N)C3CCCCC3)cs2)cc1OC (stereo not drawn) | 17* | . | . | . | . | .
O=C(C1CCC(=O)N1Cc1cccnc1)N1CCN(c2ccc(F)cc2)CC1 (stereo not drawn) | 8 | -1 | -1 | -8 | 29 | 101
SMILES | CendR NRP1 mod | M18AAP inhibitor | APOBEC3A inh | APOBEC3G inh | ALR inh | CR mimetic SO
N#C/C(=C\c1ccc(N2CCOCC2)o1)C(=O)NCCc1ccccc1 | -241 | 7 | -6 | 5 | 89* | 97
CCC(=O)N1CCN=C1SCc1c(F)cccc1Cl | 6 | -2 | -8 | -5 | 99* | 92
NS(=O)(=O)c1ccc(-c2ccc(/C=C3\C(=O)Nc4ccccc43)o2)cc1 | . | -6 | -1 | -7 | 6 | 91
Cc1cc(N2CCOCC2)ccc1/C=C\[N+](=O)[O-] | 4 | 12 | 16 | -7 | 28 | 98
COc1ccc(-c2[nH]ncc2CN2CCC(OCc3cccnc3)CC2)c(F)c1 | -6 | 4 | -2 | -1 | 5 | 106
CCOC(=O)c1sc(N2C(=O)C(O)=C(C(=O)c3ccco3)C2c2ccccc2)nc1C (stereo not drawn) | . | 19 | . | . | . | .
CCOc1ccc2nc(N3CCC(C(=O)N4CCN(C5CCCCC5)CC4)CC3)sc2c1 | 10 | -1 | -2 | -6 | -17 | 93
O=C(N/N=C/c1ccccc1O)NC12CC3CC(CC(C3)C1)C2 | 4 | -9 | 4 | 2 | 28 | 91
COc1ccc(Cc2c(O)nc(SCC(=O)c3ccc(OC)cc3)[nH]c2=O)cc1 | -7 | -2 | -4 | -8 | 98* | 91
O=[N+]([O-])c1cccc(-c2n[nH]c(=S)n2-c2ccccc2)c1 | . | 12 | -3 | 22 | . | 106
COc1cc(/C=N/Nc2cccc3cccnc23)cc(OC)c1O | -11 | 30* | 2 | 2 | 36 | 104
Cc1cc2nc(-c3ccc(SCc4ccccn4)nc3)[nH]c2cc1C | -14 | -12 | 0 | -9 | 98* | 104
Nc1ccc(CCc2nc3ccccc3o2)cc1 | -9 | 4 | -4 | -4 | 91* | 97
CCn1c(SCC(=O)Nc2ccc(N3CCOCC3)cc2)nnc1C1CC1 | 17 | . | 1 | -3 | 99* | 83
CC(C)(C)OC(=O)N(CCc1ccccc1)Cc1ccccc1OCc1ccc(NC(=O)C2CCCC2)cc1 | -10 | . | . | . | . | .
CC(=O)N/C(=C\c1ccc(Cl)cc1)C(=O)O | 1 | -3 | -3 | -4 | 1 | 89
CCN(CC(=O)Nc1ccc2c(c1)OCCO2)C(=O)CN1C(=O)NC(C)(c2ccc(C)cc2)C1=O (stereo not drawn) | 0 | . | -2 | -8 | -4 | 78
Clc1ccc(N/N=C/c2ccncc2)cc1Cl | 7 | -6 | -4 | -7 | 98* | 81
CC(C)C(NS(=O)(=O)c1cccs1)C(=O)NCCN1CCN(c2ccccc2)CC1 (stereo not drawn) | 6 | 7 | -3 | 0 | 99* | 100
Cc1cccc(NC(=S)Nc2cccc(C)n2)n1 | 17 | -6 | 1 | 10 | -1 | 82
COc1cc(C(=O)C(=O)N2CCN(c3ccccc3)CC2)cc(OC)c1OC | 6 | . | . | . | . | .

High-throughput results from PubChem BioAssay.
